# Laboratory results published in the supplement of paper PMC8728848.
# Shown is part of a subset that was picked to be rich in the strongest signals.
# B1: BDCA-2 (Homo sapiens), Q8WTT0 (protein)
# chain: MVPEEEPQDREKGLWWFQLKVWSMAVVSILLLSVCFTVSSVVPHNFMYSKTVKRLSKLREYQQYHPSLTCVMEGKDIEDWSCCPTPWTSFQSSCYFISTGMQSWTKSQKNCSVMGADLVVINTREEQDFIIQNLKRNSSYFLGLSDPGGRRHWQWVDQTPYNENVTFWHSGEPNNLDERCAIINFRSSEEWGWNDIHCHVPQKSICKMKKIYI
# Experiments:
# Test in all cases: glycan array binding signal (z-score within array); higher = stronger binding
# Conditions in all cases: glycan notation: IUPAC condensed, linker removed
# [1] = molecular target: Fuc(a1-2)Gal(b1-4)GlcNAc(b1-2)Man(a1-3)[Fuc(a1-2)Gal(b1-4)GlcNAc(b1-2)Man(a1-6)]Man(b1-4)GlcNAc(b1-4)GlcNAc
# In short: (§1)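 The binding signal is a Z-score computed within each array and averaged over linkers. Arrays of the same protein sequence at different concentrations or buffers were also averaged together. Data originate from 3228 arrays in the Consortium for Functional Glycomics database, kept only where the protein sequence was available.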
# [2] = molecular target: Fuc(a1-2)Gal(b1-4)GlcNAc(b1-2)[Fuc(a1-2)Gal(b1-4)GlcNAc(b1-4)]Man(a1-3)[Fuc(a1-2)Gal(b1-4)GlcNAc(b1-2)Man(a1-6)]Man(b1-4)GlcNAc(b1-4)GlcNAc
# In short: as §1
# [3] = molecular target: Fuc(a1-2)Gal(b1-4)GlcNAc(b1-3)Gal(b1-4)GlcNAc
# In short: as §1
# Fuc(a1-2)[Gal(a1-3)]Gal = molecular target: Fuc(a1-2)[Gal(a1-3)]Gal
# In short: as §1
# [4] = molecular target: Fuc(a1-2)[Gal(a1-3)]Gal(b1-3)GalNAc(b1-3)Gal(a1-4)Gal(b1-4)Glc
# In short: as §1
# [5] = molecular target: Fuc(a1-3)[Gal(b1-4)]GlcNAc
# In short: as §1
# Gal(a1-3)Gal = molecular target: Gal(a1-3)Gal
# In short: as §1
# [6] = molecular target: Gal(a1-4)Gal(b1-4)GlcNAc(b1-2)Man(a1-3)[Gal(a1-4)Gal(b1-4)GlcNAc(b1-2)Man(a1-6)]Man(b1-4)GlcNAc(b1-4)GlcNAc
# In short: as §1
# [7] = molecular target: Gal(b1-3)GlcNAc(b1-2)Man(a1-3)[Gal(b1-3)GlcNAc(b1-2)Man(a1-6)]Man(b1-4)GlcNAc(b1-4)GlcNAc
# In short: as §1
# [8] = molecular target: Gal(b1-3)GlcNAc(b1-3)Gal(b1-3)GlcNAc
# In short: as §1
# [9] = molecular target: Gal(b1-3)GlcNAc(b1-3)Gal(b1-4)GlcNAc(b1-2)Man(a1-3)[Gal(b1-3)GlcNAc(b1-3)Gal(b1-4)GlcNAc(b1-2)Man(a1-6)]Man(b1-4)GlcNAc(b1-4)GlcNAc
# In short: as §1
# [10] = molecular target: Gal(b1-3)[Fuc(a1-4)]GlcNAc
# In short: as §1
# [11] = molecular target: Gal(b1-4)GlcNAc(b1-2)Man(a1-3)Man(b1-4)GlcNAc(b1-4)GlcNAc
# In short: as §1
# [12] = molecular target: Gal(b1-4)GlcNAc(b1-2)Man(a1-3)[Gal(b1-4)GlcNAc(b1-2)Man(a1-6)]Man(b1-4)GlcNAc(b1-4)GlcNAc
# In short: as §1
# [13] = molecular target: Gal(b1-4)GlcNAc(b1-2)Man(a1-3)[Gal(b1-4)GlcNAc(b1-2)Man(a1-6)]Man(b1-4)GlcNAc(b1-4)[Fuc(a1-6)]GlcNAc
# In short: as §1
# [14] = molecular target: Gal(b1-4)GlcNAc(b1-2)Man(a1-3)[Gal(b1-4)GlcNAc(b1-2)Man(a1-6)][GlcNAc(b1-4)]Man(b1-4)GlcNAc(b1-4)[Fuc(a1-6)]GlcNAc
# In short: as §1
# [15] = molecular target: Gal(b1-4)GlcNAc(b1-2)Man(a1-3)[GlcNAc(b1-2)Man(a1-6)]Man(b1-4)GlcNAc(b1-4)GlcNAc
# In short: as §1
# [16] = molecular target: Gal(b1-4)GlcNAc(b1-2)Man(a1-3)[Man(a1-6)]Man(b1-4)GlcNAc(b1-4)GlcNAc
# In short: as §1
# [17] = molecular target: Gal(b1-4)GlcNAc(b1-2)[Gal(b1-4)GlcNAc(b1-4)]Man(a1-3)[GlcNAc(b1-4)][Gal(b1-4)GlcNAc(b1-2)[Gal(b1-4)GlcNAc(b1-6)]Man(a1-6)]Man(b1-4)GlcNAc(b1-4)GlcNAc
# In short: as §1
# [18] = molecular target: Gal(b1-4)GlcNAc(b1-2)[Gal(b1-4)GlcNAc(b1-6)]Man(a1-6)[Gal(b1-4)GlcNAc(b1-2)Man(a1-3)]Man(b1-4)GlcNAc(b1-4)GlcNAc
# In short: as §1
# [19] = molecular target: Gal(b1-4)GlcNAc(b1-2)[Gal(b1-4)GlcNAc(b1-6)]Man(a1-6)[Gal(b1-4)GlcNAc(b1-2)Man(a1-3)]Man(b1-4)GlcNAc(b1-4)[Fuc(a1-6)]GlcNAc
# In short: as §1
# [20] = molecular target: Gal(b1-4)GlcNAc(b1-3)Gal(b1-4)GlcNAc(b1-3)Gal(b1-4)GlcNAc
# In short: as §1
# Gal6S(b1-4)GlcNAc6S = molecular target: Gal6S(b1-4)GlcNAc6S
# In short: as §1
# GalNAc(a1-3)GalNAc = molecular target: GalNAc(a1-3)GalNAc
# In short: as §1
# [21] = molecular target: GalNAc(a1-3)GalNAc(b1-3)Gal(a1-4)Gal(b1-4)GlcNAc
# In short: as §1
# GalNAc(b1-6)GalNAc = molecular target: GalNAc(b1-6)GalNAc
# In short: as §1
# GlcA(b1-3)GlcNAc = molecular target: GlcA(b1-3)GlcNAc
# In short: as §1
# [22] = molecular target: GlcA3S(b1-3)Gal(b1-4)GlcNAc(b1-2)Man
# In short: as §1
# GlcNAc(b1-3)Gal(b1-4)Glc = molecular target: GlcNAc(b1-3)Gal(b1-4)Glc
# In short: as §1
# [23] = molecular target: GlcNAc(b1-3)Gal(b1-4)GlcNAc(b1-3)GalNAc
# In short: as §1
# [24] = molecular target: GlcNAc(b1-4)GlcNAc(b1-4)GlcNAc
# In short: as §1
# [25] = molecular target: Man(a1-3)[Man(a1-6)]Man(a1-6)[Man(a1-2)Man(a1-3)]Man(b1-4)GlcNAc(b1-4)GlcNAc
# In short: as §1
# [26] = molecular target: Man(a1-3)[Man(a1-6)]Man(a1-6)[Man(a1-3)]Man
# In short: as §1
# [27] = molecular target: Man(a1-3)[Man(a1-6)]Man(a1-6)[Man(a1-3)]Man(b1-4)GlcNAc(b1-4)GlcNAc
# In short: as §1
# [28] = molecular target: Man(a1-3)[Man(a1-6)]Man(b1-4)GlcNAc(b1-4)[Fuc(a1-6)]GlcNAc
# In short: as §1
# [29] = molecular target: Neu5Ac(a2-3)Gal(b1-3)GlcNAc(b1-2)Man(a1-3)[Neu5Ac(a2-3)Gal(b1-3)GlcNAc(b1-2)Man(a1-6)]Man(b1-4)GlcNAc(b1-4)GlcNAc
# In short: as §1
# [30] = molecular target: Neu5Ac(a2-3)Gal(b1-3)GlcNAc(b1-3)Gal(b1-3)GlcNAc
# In short: as §1
# [31] = molecular target: Neu5Ac(a2-3)Gal(b1-3)GlcNAc(b1-6)GalNAc
# In short: as §1
# Neu5Ac(a2-6)Gal = molecular target: Neu5Ac(a2-6)Gal
# In short: as §1
# Neu5Ac(a2-6)Gal(b1-4)Glc = molecular target: Neu5Ac(a2-6)Gal(b1-4)Glc
# In short: as §1
# [32] = molecular target: Neu5Ac(a2-6)Gal(b1-4)GlcNAc
# In short: as §1
# [33] = molecular target: Neu5Ac(a2-6)Gal(b1-4)GlcNAc(b1-2)Man(a1-6)[Gal(b1-4)GlcNAc(b1-2)Man(a1-3)]Man(b1-4)GlcNAc(b1-4)GlcNAc
# In short: as §1
# [34] = molecular target: Neu5Ac(a2-6)Gal(b1-4)GlcNAc(b1-3)Gal(b1-4)GlcNAc(b1-3)Gal(b1-4)GlcNAc
# In short: as §1
# [35] = molecular target: Neu5Ac(a2-6)Gal(b1-4)GlcNAc(b1-6)[Gal(b1-3)]GalNAc
# In short: as §1
# Neu5Ac(a2-8)Neu5Ac = molecular target: Neu5Ac(a2-8)Neu5Ac
# In short: as §1
# [36] = molecular target: Neu5Ac(a2-8)Neu5Ac(a2-3)Gal(b1-4)GlcNAc
# In short: as §1
# [37] = molecular target: Neu5Ac(a2-8)Neu5Ac(a2-8)Neu5Ac(a2-8)Neu5Ac(a2-3)[GalNAc(b1-4)]Gal(b1-4)Glc
# In short: as §1
# [38] = molecular target: Neu5Gc(a2-3)Gal(b1-4)GlcNAc(b1-3)Gal(b1-4)GlcNAc(b1-2)Man(a1-3)[Neu5Gc(a2-3)Gal(b1-4)GlcNAc(b1-3)Gal(b1-4)GlcNAc(b1-2)Man(a1-6)]Man(b1-4)GlcNAc(b1-4)GlcNAc
# In short: as §1
# [39] = molecular target: Neu5Gc(a2-8)Neu5Gc(a2-3)Gal(b1-4)GlcNAc
# In short: as §1
binder,measurement,setting,value
B1,glycan array binding signal (z-score),[1],-0.085
same,glycan array binding signal (z-score),[2],-0.163
same,glycan array binding signal (z-score),[3],-0.038
same,glycan array binding signal (z-score),Fuc(a1-2)[Gal(a1-3)]Gal,-0.099
same,glycan array binding signal (z-score),[4],-0.11
same,glycan array binding signal (z-score),[5],-0.224
same,glycan array binding signal (z-score),Gal(a1-3)Gal,-0.284
same,glycan array binding signal (z-score),[6],8.11
same,glycan array binding signal (z-score),[7],7.94
same,glycan array binding signal (z-score),[8],-0.16
same,glycan array binding signal (z-score),[9],-0.163
same,glycan array binding signal (z-score),[10],-0.188
same,glycan array binding signal (z-score),[11],5.76
same,glycan array binding signal (z-score),[12],8.18
same,glycan array binding signal (z-score),[13],3.64
same,glycan array binding signal (z-score),[14],3.96
same,glycan array binding signal (z-score),[15],6.87
same,glycan array binding signal (z-score),[16],3.54
same,glycan array binding signal (z-score),[17],-0.146
same,glycan array binding signal (z-score),[18],6.95
same,glycan array binding signal (z-score),[19],8.21
same,glycan array binding signal (z-score),[20],-0.237
same,glycan array binding signal (z-score),Gal6S(b1-4)GlcNAc6S,-0.168
same,glycan array binding signal (z-score),GalNAc(a1-3)GalNAc,-0.119
same,glycan array binding signal (z-score),[21],-0.114
same,glycan array binding signal (z-score),GalNAc(b1-6)GalNAc,-0.153
same,glycan array binding signal (z-score),GlcA(b1-3)GlcNAc,-0.153
same,glycan array binding signal (z-score),[22],-0.151
same,glycan array binding signal (z-score),GlcNAc(b1-3)Gal(b1-4)Glc,0.173
same,glycan array binding signal (z-score),[23],-0.167
same,glycan array binding signal (z-score),[24],-0.228
same,glycan array binding signal (z-score),[25],-0.087
same,glycan array binding signal (z-score),[26],-0.163
same,glycan array binding signal (z-score),[27],-0.184
same,glycan array binding signal (z-score),[28],-0.173
same,glycan array binding signal (z-score),[29],-0.169
same,glycan array binding signal (z-score),[30],-0.196
same,glycan array binding signal (z-score),[31],-0.169
same,glycan array binding signal (z-score),Neu5Ac(a2-6)Gal,-0.173
same,glycan array binding signal (z-score),Neu5Ac(a2-6)Gal(b1-4)Glc,-0.252
same,glycan array binding signal (z-score),[32],-0.282
same,glycan array binding signal (z-score),[33],11.8
same,glycan array binding signal (z-score),[34],-0.186
same,glycan array binding signal (z-score),[35],-0.164
same,glycan array binding signal (z-score),Neu5Ac(a2-8)Neu5Ac,-0.243
same,glycan array binding signal (z-score),[36],-0.192
same,glycan array binding signal (z-score),[37],-0.318
same,glycan array binding signal (z-score),[38],-0.153
same,glycan array binding signal (z-score),[39],-0.189
